Rows were chosen to be rich in hits. Some 5.7% of all compounds tested hit in one or more screens of this group.
HEK293 tox = qHTS of GLP-1 Receptor Inverse Agonists: Cytotox Screen; Potency, µM (doses to about 38.3 µM), inactives show at the top dose activity change, negative = inhibition, most hits filed as inhibitors; HEK293 cAMP-luciferase reporter cells, luminescence, 24 h; 0.13% of 410,000 active;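 note: loss of luciferase light is scored as toxicity; potency is the fitted concentration of half-maximal effect; % is set by controls: 0 for no effect and ±100 for the full control effect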
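Here, cytotoxicity is scored as loss of luminescence. The MLSMR collection was tested on cells seeded in medium containing 10% Nu serum, with a 24 hr compound exposure preceded by 12 hours of culture.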
DRD3 antagonist = qHTS of D3 Dopamine Receptor Antagonist: qHTS; D(3) dopamine receptor (Homo sapiens), P35462; AID 652054, 2013; 2.5% of 360,000 active; D3R cells, DiscoveRx beta-arrestin luminescence, antagonist mode; hits give low values; max response, negative = inhibition, %; in the data active = max response below about -50%; inconclusive = no clear call, values can overlap the other calls; note: % is set by controls: 0 for no effect and ±100 for the full control effect
Target sequence (P35462 whole entry, looked up): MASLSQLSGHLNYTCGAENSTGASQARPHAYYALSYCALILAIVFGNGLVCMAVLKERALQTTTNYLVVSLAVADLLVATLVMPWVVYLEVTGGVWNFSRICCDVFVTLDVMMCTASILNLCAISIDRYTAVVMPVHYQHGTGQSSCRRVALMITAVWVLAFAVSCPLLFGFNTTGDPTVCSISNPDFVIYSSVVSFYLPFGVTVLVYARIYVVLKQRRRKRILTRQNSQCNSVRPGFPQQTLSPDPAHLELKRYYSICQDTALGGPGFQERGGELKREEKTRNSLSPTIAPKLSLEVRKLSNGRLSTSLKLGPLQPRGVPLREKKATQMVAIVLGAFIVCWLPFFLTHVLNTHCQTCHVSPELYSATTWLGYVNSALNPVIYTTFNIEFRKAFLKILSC
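Cells plated overnight at 1500 cells/well, then exposed to library compounds with dopamine controls for 90 minutes at 37 degrees C. DiscoveRx reagent added for 30–60 minutes at room temperature; luminescence read, quantitative HTS format.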
GLP1R inv ag = qHTS of GLP-1 Receptor Inverse Agonists (Inhibition Mode). Glucagon-like peptide 1 receptor (Homo sapiens), P43220. HEK293 GLP-1R CRE-luciferase, luminescence, 24 h; GLP-1R form is constitutively active. Potency, µM (titrated, usually from 38.3 µM), inactives show top-dose activity change, negative = inhibition, most hits filed as inhibitors. 1.6% of 410,000 active. AID 624417, 2012; note: potency is the fitted concentration of half-maximal effect; % is set by controls: 0 for no effect and ±100 for the full control effect; nearly all actives have a fitted effect of over 55% in size
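GLP-1R inverse agonism mode: basal reporter luminescence in engineered HEK293 cells measured after one day of compound exposure at 37 deg C, with a 12 min room-temperature detection step.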
GLP1R ag = qHTS of GLP-1 Receptor Agonists; Glucagon-like peptide 1 receptor (Homo sapiens), P43220; HEK293 GLP-1R CRE-luciferase, luminescence, 4-6 h; cells express a hypersensitive GLP-1R form; Potency, µM (doses to about 45.6 µM), for the others: top-dose activation, actives largely listed as activators; 0.007% of 380,000 active; AID 624172, 2012; note: potency is the fitted concentration of half-maximal effect; % of control where 0% means no effect
DRD3 agonist = qHTS of D3 Dopamine Receptor Agonist: qHTS | D3R DiscoveRx beta-arrestin cells, luminescence, 90 min | 0.58% of 410,000 active | max activation, % | AID 652048, 2013; in the data active = max activation above about 30%; note: 0% is about no effect
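Agonist mode: compounds and dopamine controls were applied to plated cells for 90 min at 37 degrees C after an overnight attachment at 1500 cells/well. Luminescent read-out followed 30 - 60 minutes at room temperature with DiscoveRx detection reagent.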
ClpP mod = qHTS Assay for Activators of ClpP. purified B. subtilis ClpP, FRET peptide cleavage, 20 min. Potency, µM (series often up to 57.5 µM), inactives show at the highest dose activity change, negative = active. 1.9% of 340,000 active. AID 651965, 2013. ATP-dependent Clp protease proteolytic subunit (Bacillus subtilis (strain 168)), P80244; active = well fitted falling curve with a large enough effect; inconclusive = small, poorly fitted or top-dose-only effect; inactive = no such curve, though single readings can be large or run the other way; note: potency is the fitted concentration of half-maximal effect; the source files actives as falling curves though it sought activators and does not explain the sign; nearly all actives have a fitted effect of over 65% in size
Target sequence (P80244 whole entry, looked up): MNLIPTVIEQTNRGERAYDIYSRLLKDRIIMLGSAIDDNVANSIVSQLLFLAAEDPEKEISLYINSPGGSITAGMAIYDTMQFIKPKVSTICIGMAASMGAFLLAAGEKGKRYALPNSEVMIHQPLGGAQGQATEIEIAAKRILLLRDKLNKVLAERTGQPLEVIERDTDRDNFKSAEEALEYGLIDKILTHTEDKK
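FRET quenching reversal measured ClpP activation: 10 microg/mL B. subtilis ClpP at pH 8 with the FRET-FV decapeptide, read at 430 nm after 320 nm excitation. The 20-min minus 0-min signal was scaled between DMSO/no-enzyme wells and ADEP (5.8 microM final).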
The depositor's hits bear a star; u = inconclusive; x = no result given; [ ] = another dose, or the depositor's remark. Unless noted, calls come from the whole dose curve; as a rule, active = well fitted curve in the direction sought with a large enough effect; inconclusive = small, poorly fitted or top-dose-only effect, or another doubt; inactive = no such curve, though single readings can be large; an effect the other way counts as inactive or inconclusive.

SMILES	HEK293 tox	DRD3 antagonist	GLP1R inv ag	GLP1R ag	DRD3 agonist	ClpP mod
CCC1(c2ccccc2)NC(=O)N(CC(=O)NCC2COc3ccccc3O2)C1=O (stereo not given)	-1.0%	9.7	u	-5.2%	5.7	0.7%
Cc1ccc(-c2nn(C)c(=O)c3ccccc23)cc1S(=O)(=O)NCCN1CCOCC1	12.5%	-53.0*	101.9%	u	-4.5	-1.5%
O=C1OCCN1C(=O)[C@H]1[C@H](c2ccccc2)C(c2cccc(Cl)c2)=NN1c1ccc(Br)cc1	363.1%	0.5	14.7%	2.2%	3.4	4.2%
C=C(C)CCC1(C)NC(=O)N(c2ccccc2)N1 (stereo not given)	u	9.2	10µM*	0.5%	6.1	x
COC(=O)C1=CN(CC2CCCO2)C=C(C(=O)OC)C1c1cc(OC)c(OC)c(OC)c1 (stereo not given)	115.2%	9.1	9.8%	-1.2%	-1.5	25.1µM*
Cc1ccccc1OCC(O)CN1CCN(CCN2C(=O)c3cccc4cccc(c34)C2=O)CC1 (stereo not given)	u	-86.0*	-9.9%	-6.7%	-18.4	-10.7%
CS(=O)(=O)c1cccc(C(=O)Nc2nnc(C3=COCCO3)o2)c1	17.4%	-22.7	2.9%	-3.8%	-3.2	10µM*
COc1ccc(Nc2nc(N3CCCCC3)c3ccccc3n2)cc1	u	u	5.62µM*	-6.1%	3.4	-1.1%
C=CS(=O)(=O)N(Cc1ccc(Cl)c(Cl)c1)C[C@@H](O)CO	u	12.7	6.31µM*	3.2%	3.9	0.4%
COc1ccc(-c2nn(-c3ccccc3)cc2C(=O)Nc2nccs2)cc1	u	0.0	u	-2.0%	28.4	-1.6%
CCCc1cc(=O)n2[nH]c(-c3ccc(C)cc3)nc2n1	-1.4%	x	4.6%	x	-10.7	-24.5%
Cc1cc(CN2CCCC(CO)(Cc3cccc(Cl)c3)C2)n[nH]1 (stereo not given)	0.0%	-3.0	u	6.1%	-17.8	x
O=C1c2ccccc2S(=O)(=O)c2cc(N3CCN(C(=O)c4ccccc4)CC3)ccc21	35.6%	102.5	10.5%	-4.6%	64.0*	-1.7%
Cc1ccc2nc(NC(=O)CSc3[nH]c(=O)ncc3C)sc2c1	-0.3%	x	5.0%	x	-1.7	1.8%
CCOC(=O)c1cccc(NC(=O)c2ccc3nc(Cc4ccccc4)oc3c2)c1	-25.1%	x	u	x	15.1	-28.1%
CC1=C(C(=O)O)N2C(=O)[C@@H](NC(=O)[C@@H](N)c3ccc(O)cc3)[C@@H]2SC1	x	x	x	-3.9%[19.8 µM]	x	x
Cc1ccc(CN2CCC(c3cc(-c4cccs4)n[nH]3)CC2)cc1	-24.8%	-77.6*	u	2.6%	-6.0	x
Clc1cccc(-c2cc3nc4c(c(N5CCOCC5)n3n2)CCCC4)c1	-7.1%	7.9	0.0%	6.4%	14.4	31.6µM*
COc1ccc(N2CCN(C(=O)Cn3nnc(-c4cccs4)n3)CC2)cc1	-11.9%	-102.7*	-7.3%	-5.0%	13.8	10.7%
O=C(NNC1=NCCC1)c1cccc(Br)c1	6.9%	-58.1*	-2.4%	2.1%	-1.5	-0.5%
CCN(CC)c1ccc(NC(=O)c2c(C)nn(-c3ccc(F)cc3)c2-n2cccc2)c(C)c1	-9.3%	x	5.01µM*	0.7%	-1.4	-17.0%
CCc1cnc2c(c1SCC(=O)c1ccc(Cl)cc1)c(=O)n(C)c(=O)n2C	0.8%	x	11.8%	x	-4.8	-0.9%
O=C(CNCc1ccc(Cl)cc1)Nc1ccc(C(=O)N2CCCCC2)cc1	-2.0%	-1.7	u	9.8%	-10.8	x
COC(=O)Nc1nnc(/C=C/c2ccc(OC)cc2)s1	29.0%	16.7	15.7%	5.4%	0.8	22.4µM*
Cc1ccccc1/C=N/Nc1nc2ccccc2[nH]1	u	4.5	u	13.1%	-3.3	x
SMILES	HEK293 tox	DRD3 antagonist	GLP1R inv ag	GLP1R ag	DRD3 agonist	ClpP mod
COC(=O)c1cc(O)c(O)c(O)c1	-7.1%	-1.4	8.3%	7.2%	34.5*	1.3%
Cc1ccc2c(c1)c1c(n2CC(O)CN2CCCCCC2)CCCC1 (stereo not given)	u	-68.0*	u	3.5%	-2.1	x
C[C@@H]1CN([C@@H](C)CO)C(=O)CCCn2nncc2CO[C@H]1CN(C)C(=O)c1ccccc1	8.5%	-24.7	-7.0%	4.9%	-0.2	-1.3%
Cc1ccc(N(CC(O)CN2CCCCC2)S(=O)(=O)c2ccccc2[N+](=O)[O-])cc1 (stereo not given)	0.6%[7.66 µM]	-50.5*	-27.6%[7.66 µM]	6.5%	-16.9	x
Fc1ccc(Nc2nnc(C(F)(F)F)s2)cc1Cl	-20.2%	3.7	u	2.5%	-10.0	x
O=C1CC(c2ccccc2)Cc2[nH]c(=O)c(C(=O)O)cc21 (stereo not given)	x	x	x	x	x	-2.2%
COc1ccc(-c2cc(C(=O)O)c(C)o2)cc1OC	-22.3%	-17.8	-2.5%	-12.3%	0.9	-26.7%
O=C(Nc1ccccc1)c1ccc(Br)c(S(=O)(=O)N2CCCCC2)c1	-16.1%	x	u	x	-23.4	-4.8%
C[N+](C)(C)c1ccc(/C=C2\C=Cc3ccccc32)cc1	x	x	x	x	x	1.0%
O=S(=O)(O)OCC1OC(OC2(COS(=O)(=O)O)OC(COS(=O)(=O)O)C(OS(=O)(=O)O)C2OS(=O)(=O)O)C(OS(=O)(=O)O)C(OS(=O)(=O)O)C1OS(=O)(=O)O (stereo not given)	x	x	x	-2.8%	x	x
C=C1CC[C@H](O)CC1=C/C=C1\CCC[C@]2(C)[C@@H]([C@H](C)CCCC(C)(C)O)CC[C@@H]12	x	x	x	x	-0.6	x
Cc1ccc(NC(=O)c2cnn3c2NC(=C2CC2)C=C3C(F)F)cc1	x	x	x	x	x	-7.8%
CCCCCCCCN1C(=O)[C@H](CC(=O)NCc2cccs2)C[C@@]2(C(=O)OC)CCCCC=C12	-5.7%	-8.0	u	-3.5%	-6.1	-1.3%
COc1ccccc1-c1csc(C(C)(NC(C)=O)c2ccccc2)n1 (stereo not given)	1.1%	0.0	24.0%	2.2%	2.9	3.6%
Clc1cccc(OCCCCCN2CCOCC2)c1	0.0%	u	0.2%	5.5%	-18.0	x
CC(CN1CCCC1)OC(=O)c1ccccc1Cl (stereo not given)	1.4%	u	5.8%	-3.3%	-7.6	-3.7%
c1ccc(-c2cc(-c3nc4ccccc4[nH]3)c3ccccc3n2)cc1	-21.1%	7.0	u	-21.4%	-3.8	17.8µM*
O=[N+]([O-])c1ccc(NCCCNS(=O)(=O)c2ccc(Cl)cc2)c(Cl)c1	9.7%	-27.5	11.2µM*	-2.0%	-3.7	0.9%
O=C(COC(=O)c1n[nH]c2ccccc12)NC(=O)NCc1ccco1	-7.6%	16.0	5.3%	7.8%	0.6	31.6µM*
COc1ccc([C@H]2C[C@H](O)[C@@H](n3cc(-c4ccc(F)cc4)nn3)CN2CC2CCCCC2)cc1	-1.9%	3.4	-6.2%	-2.2%	4.0	-2.4%
CCc1c(C(=O)NNC(=S)NCCc2ccccc2)csc1C	-31.6%	-65.5*	u	-15.6%	-26.3	1.7%

Source: PubChem BioAssay
